Reference: ChEMBL document CHEMBL3433997, “St. Jude Leishmania screening dataset” (2016)

Assays:
Format in all cases: functional
[1] = target: Solute carrier family 2, facilitated glucose transporter member 1 (Homo sapiens) (UniProt P11166); assay: ST_JUDE_LEISH: Cytotoxicity at 2uM final concentration against transgenic Leishmania Mexicana promastigotes LmGLUT1 that are glucose transport deficient and complemented with the human glucose transporter GLUT1. Activity is measured by DNA content using SYBR green in vitro
[2] = target: Hexose transporter 1 (Plasmodium falciparum) (UniProt O97467); assay: ST_JUDE_LEISH: Cytotoxicity at 2uM final concentration against transgenic Leishmania Mexicana promastigotes LmPfHT that are glucose transport deficient and complemented with the Plasmodium falciparum hexose transporter. Activity is measured by DNA content using SYBR green in vitro
[3] = target: Glucose transporter (Leishmania mexicana) (UniProt O61059); assay: ST_JUDE_LEISH: Cytotoxicity at 2uM final concentration against transgenic Leishmania Mexicana promastigotes LmGT2 that are glucose transport deficient and complemented with the L. Mexicana glucose transporter 2. Activity is measured by DNA content using SYBR green in vitro

Solute carrier family 2, facilitated glucose transporter member 1 (Homo sapiens), sequence (P11166 whole entry): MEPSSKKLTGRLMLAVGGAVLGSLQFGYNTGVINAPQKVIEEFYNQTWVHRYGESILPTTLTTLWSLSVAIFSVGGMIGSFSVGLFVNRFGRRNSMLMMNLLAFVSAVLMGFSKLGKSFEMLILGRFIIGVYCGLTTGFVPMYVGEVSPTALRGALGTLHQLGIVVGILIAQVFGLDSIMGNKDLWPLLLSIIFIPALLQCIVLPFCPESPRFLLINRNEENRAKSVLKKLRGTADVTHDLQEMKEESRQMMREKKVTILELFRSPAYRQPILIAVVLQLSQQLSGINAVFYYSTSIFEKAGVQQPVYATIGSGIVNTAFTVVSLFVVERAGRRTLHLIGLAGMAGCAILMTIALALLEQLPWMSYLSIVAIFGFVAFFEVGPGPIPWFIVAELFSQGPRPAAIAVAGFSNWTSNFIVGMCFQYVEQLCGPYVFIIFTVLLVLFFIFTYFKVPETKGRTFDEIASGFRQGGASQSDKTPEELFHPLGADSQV

| Compound | inhibition [1] [%] | inhibition [2] [%] | inhibition [3] [%] |
| --- | --- | --- | --- |
| CCc1cc(OC)ccc1C1CCN(CCCCNC(=O)c2ccc(NC(=O)c3ccc(Cl)cc3)cc2)CC1 | 3.47 | 5.73 | -1.82 |
| COc1ccc(CNC2CCCC2)cc1-c1ccc(S(=O)(=O)NCCN2CCCC2)s1 | 1.79 | 2.89 | 3.68 |
| COc1ccc(S(=O)(=O)N2CCCc3ccc(Br)cc32)cc1N1CCN(C(=O)C(Cl)(Cl)Cl)CC1 | 2.54 | 2.99 | 1.28 |
| CN1CCCC1CCNCc1ccc(-c2ccc(CNCCc3ccccc3)cn2)cc1 (configuration not stated) | 1.95 | 2.41 | 4.27 |
| COc1ccc(Nc2ncc3c(-c4cccc(NC(=O)Cc5ccncc5)c4)c[nH]c3n2)cc1OC | -0.87 | -1.41 | -1 |
| COc1cc2nc(NCCc3cccc(Cl)c3)nc(NCc3ccccc3)c2cc1OC | 5.15 | 6.21 | 1.06 |
| c1ccc2c(c1)cc(CNCCCN1CCN(CCCNCc3cc4ccccc4c4ccccc34)CC1)c1ccccc12 | -0.37 | 0.84 | -0.41 |
| O=C(NCC(c1ccc(C(F)(F)F)cc1)N1CCCC1)c1cc(-c2ccncc2)c(-c2cccc(O)c2)o1 (configuration not stated) | 0.81 | -0.82 | -0.08 |
| CCOc1c(CNCCCNc2cc(O)c3ccccc3n2)cc(I)cc1OC | -0.3 | -1.22 | 1.41 |
| CC(C)N1CCC(N(Cc2ccc(-c3ccc(C(F)(F)F)cc3)cc2)C(=O)Cn2c(CCc3cccc(F)c3F)cc(=O)c3c2CCC3)CC1 | 3.12 | 4.34 | 5.2 |
| Cc1cccc2nc(-c3cccc(-c4cccc(CNCc5ccccc5)c4)c3)[nH]c12 | 1.86 | 0.34 | 0.66 |
| COc1ccc(NC(=O)[C@H](CC(C)C)Nc2cc(C)nc(NCCOc3ccccc3)n2)cc1 | 1.07 | 2.71 | -0.23 |
| COc1ccc(CNCc2cccc(-c3ccc(-c4nc5cccc(C)c5[nH]4)cc3)c2)cc1 | 14 | 9.73 | 7.5 |
| CC(C)c1ccc(N2CCN(CCCCNC(=O)c3ccc(NC(=O)c4cc(Cl)cc(Cl)c4)cc3)CC2)cc1 | -0.22 | 1.11 | 1.9 |
| O=C(/C=C/c1ccc([N+](=O)[O-])cc1)N1CCC(NS(=O)(=O)c2cccc(C(F)(F)F)c2)CC1 | 3.4 | 3 | 0.97 |
| COc1ccc(CC(C)CON2C(N)=NC(N)=NC2(C)C)cc1 (configuration not stated) | 4.07 | 4.35 | 4.04 |
| Cc1cc(N(C)C)nc(Nc2ccc(NC(=O)C3CCCCC3)cc2)n1 | 5.14 | 5.64 | 3.75 |
| CC(=O)Nc1cc(C(=O)Nc2cccc(-c3cccc(-c4nc5cccc(C)c5[nH]4)c3)c2)ccc1C | 2.89 | 2.86 | 1.31 |
| COc1ccc(Cc2c(Cl)nc3nc(N)nc(N)c3c2C)c(OC)c1OC | 5.35 | 12.4 | 5.26 |
| CCN(CC)CCN(Cc1ccc(-c2ccc(C(F)(F)F)cc2)cc1)C(=O)Cn1c(CCc2ccc(F)c(F)c2F)nc(=O)c2cccnc21 | 0.59 | 0.44 | -0.8 |
| CC(C)N1CCC(N(Cc2ccc(-c3ccc(Cl)cc3)cc2)C(=O)Cn2c(CCc3cccc(F)c3F)cc(=O)c3ccccc32)CC1 | 2.59 | 2.15 | 1.92 |
| O=C(NCCCc1ccccc1)c1csc(C2CCCN(C(=O)c3ccc(O)c(-c4cccc5ccccc45)c3)C2)n1 (configuration not stated) | 0.14 | -0.18 | -0.59 |
| Clc1ccc(-c2nc3cc(-c4ccc5nc(-c6ccc(Cl)cc6)[nH]c5c4)ccc3[nH]2)cc1 | 11.2 | 12.2 | 8.04 |

| Compound | inhibition [1] [%] | inhibition [2] [%] | inhibition [3] [%] |
| --- | --- | --- | --- |
| O=S(=O)(Nc1cccc(CCN2CCC(N3CCCCC3)CC2)c1)c1cccc(C(F)(F)F)c1 | 0.17 | 3.24 | 0.82 |
| O=C(O)CCc1ccc(-c2c[nH]c3ncc(-c4ccc5ncccc5c4)cc23)cc1 | 10.2 | 8.63 | 5.55 |
| COc1cccc(C2CCN(CCN3CCC(NC(=O)c4ccc(-c5ccc(Cl)cc5)cc4)CC3)CC2)c1 | -0.82 | 0.69 | 1.81 |
| CS(=O)(=O)c1ccc2nc(NC(=O)c3csnn3)sc2c1 | 3.22 | 3.89 | 4.47 |
| CC(=O)Nc1ccc(C(=O)Nc2ccc(-c3cccc(-c4nc5cccc(C)c5[nH]4)c3)cc2)cn1 | -3.82 | -0.04 | -3.28 |
| O=C1c2ccccc2C(=O)N1CCOc1c(Br)cc(Br)cc1CNCCCNc1cc(=O)c2ccccc2[nH]1 | 2.28 | 1.96 | 3.03 |
| CC(Oc1cccc(Cl)c1)C(=O)N1CCc2ccccc21 (configuration not stated) | -1.29 | -1.34 | -1.29 |
| O=C(N[C@H]1CCN(CCc2ccc(O[C@H]3CCNC3)c(Cl)c2)C1)c1ccc(Cl)c(Cl)c1 | 1.64 | 1.22 | 3.35 |
| Cc1cccc2c3c([nH]c12)C1(CCN(Cc2ccccc2)CC1)NC(C(=O)NCc1ccccc1)C3 (configuration not stated) | 0.05 | -0.76 | 0.87 |
| O=C(Nc1ccc(Cn2ncc(N3CCCNCC3)c(Cl)c2=O)cc1)Nc1cccc(C(F)(F)F)c1 | 0.62 | 1.58 | -2.08 |
| CC(C)CCN1CCC(Oc2ccc(NC(=O)c3ccc(F)cc3)cc2Cl)CC1 | -2.57 | -4.4 | 0.92 |
| CC(C)N1CCN(C(CN2CCN(CCCOc3ccccc3-c3ccccc3)CC2)c2ccc(F)cc2)CC1 (configuration not stated) | 6.32 | 5.02 | 5.95 |
| CN1CCN(CCCN(Cc2ccc(-c3ccc(CNCc4ccc5c(c4)OCO5)cc3)cc2)C(=O)Nc2ccccc2)CC1 | 11.6 | 13.7 | 11 |
| CCNc1cc(C(=O)N[C@@H](Cc2ccccc2)[C@H](O)CNCc2cccc(-c3cncnc3)c2)cc(N2CCCC2=O)c1 | 3.81 | 3.48 | 4.42 |
| N#Cc1ccc(CN2CCC(Oc3ccc(NC(=O)c4cccs4)cc3Cl)CC2)cc1 | 5 | 10.5 | 8.03 |
| COc1cc2nc(N3CCC(CNCc4ccc(-c5ccc(C(F)(F)F)cc5)cc4)CC3)nc(N)c2cc1OC | 106 | 107 | 110 |
| c1ccc(Oc2ccc(Nc3ccnc4cc(-c5ccc(CN6CCNCC6)o5)ccc34)cc2)nc1 | 11.2 | 8.71 | 5.3 |
| Nc1cc(-c2cccc(Cl)c2)nn1-c1ccnc2cc(Cl)ccc12 | -0.77 | -0.13 | -4.37 |
| Cn1cc(C2CCN(CCCCNC(=O)c3ccc(C(=O)Nc4ccc(C#N)cc4)cc3)CC2)c2ccccc21 | 9 | 7.5 | 7 |
| CCC(N)(C#Cc1ccc(-c2c(C)[nH]c(C)c(Br)c2=O)cc1)CC | 2.45 | 2.05 | 0.36 |
| CN(C)Cc1ccc(-c2ccc3c(Nc4ccc(Cl)cc4F)ccnc3c2)o1 | -1.45 | -1.56 | 5.24 |
| COc1ccc(C23Oc4cc(OC)cc(OC)c4C2(O)C2(CC3c3ccccc3)SCCCS2)cc1 (configuration not stated) | 0.76 | -0.16 | 1.15 |
| O=c1cc(NCCC(CNCc2cc3ccccc3o2)NCc2cc(Br)cc(Br)c2)[nH]c2ccccc12 (configuration not stated) | 0.2 | 0.33 | 2.33 |

| Compound | inhibition [1] [%] | inhibition [2] [%] | inhibition [3] [%] |
| --- | --- | --- | --- |
| Cn1nc(-c2cccc(CN[C@@H]3CCc4ccc(O)cc43)c2)c2cnc(NC3CCCC3)nc21 | 4.2 | 3.87 | 4.68 |
| COC(=O)c1cccc(CNCc2ccc(-c3cccc(-c4nc5ccccc5[nH]4)c3)cc2)c1 | -2.56 | -1.88 | 0 |
| CCc1ccc(-c2cnc(N)c3cc(-c4ccnc(N)n4)ccc23)cc1 | -0.81 | -4.63 | -1.72 |
| Cc1cc(-c2c[nH]c3ncc(-c4cccc5ncccc45)cc23)ccc1C(=O)O | 0.89 | 0.55 | 0.66 |
| O=C(NCC1CCN(Cc2cccc(C(F)(F)F)c2)C1)c1cc(-c2cccc(Cl)c2)cs1 (configuration not stated) | 1.83 | 1.37 | -3.57 |
| COc1cc(-c2[nH]c(-c3ccc(OCCN(C)C)cc3)cc2-c2ccncc2)ccc1Cl | 1.46 | 1.55 | 1.76 |
| O=C(Nc1ccc(OC2CCN(Cc3ccc(F)cc3)CC2)c(Cl)c1)c1ccco1 | 1.06 | 1.1 | 3.28 |
| CCNc1cc(C)nc(Nc2ccc(NC(=O)c3ccc(OC)c(OC)c3)cc2)n1 | 5.48 | 1.84 | 2.34 |
| FC(F)(F)c1ccc2[nH]c(-c3ccc(-c4ccc(CN5CCN(c6cnccn6)CC5)cc4)s3)nc2c1 | 2.24 | 1.86 | -2.19 |
| c1ccc(CCNCc2ccc(-c3ccc(CNc4ccc5ncccc5c4)cc3)cc2)cc1 | 9.9 | 1.61 | 2.13 |
| CCNc1cc(C(=O)N[C@@H](Cc2ccccc2)[C@H](O)CNC2C3CC4CC(C3)CC2C4)cc(N2CCCCS2(=O)=O)c1 (some centres not stated) | 0.69 | 0.88 | -1.02 |
| CCCc1cc(Cc2cnc(N)nc2N)cc(CC)c1OC | 6.06 | 4.59 | 2.29 |
| Cc1ccc2sc(N3CCN(C(=O)c4ccc([N+](=O)[O-])o4)CC3)nc2c1C | 44.5 | 44.3 | 13.7 |
| Cn1ccc(C(=O)Nc2ccc3c(c2)CN(Cc2ccc(N4CCCC4)o2)CCC3)n1 | 28.5 | 54.6 | -0.65 |
| O=C(Nc1cc(Cl)c(Cl)cc1NC(=O)c1cccc(-c2ccccc2)c1O)c1cccc(-c2ccccc2)c1O | 5.1 | 0.97 | 2.6 |
| Cc1nc(C)c(-c2ccc(Oc3cccc(OC(F)(F)F)c3)cc2)c(O)c1Cl | 2.22 | 2.75 | 2.84 |
| c1cc(CN2CCCCC2)cc(OCCCNc2ccnc3ccccc23)c1 | 18 | 7.87 | 5.12 |
| Cn1nccc1C(=O)NCCNCc1ccc(-c2ccc(-c3nc4cc(C(F)(F)F)ccc4[nH]3)cc2)cc1 | 6.01 | 0.59 | 4.43 |
| CCC(CC)n1c(C)cc2c3c(N)nc(N)nc3ccc21 | 89.4 | 90 | 70.8 |
| O=C(NC1CC1)c1ccc(Cn2c(SCc3cccc(Cl)c3)nc3ccccc3c2=O)cc1 | 0.42 | -0.54 | -1.07 |
| O=C(NCCc1ccc(F)cc1)c1ccc(N2CCN(c3ccncc3)CC2)nc1 | 2.72 | 0.74 | -4.35 |
| COc1cc(Nc2ccnc3ccc(C(C)(C)C)cc23)cc(OC)c1OC | 0.32 | 0.17 | 1.66 |
| O=C(NCCN1CCCCC1)c1cccc(Nc2nccc(Nc3ccc(Oc4ccccc4)cc3)n2)c1 | -0.01 | -0.85 | -0.27 |
